Reference: ChEMBL document CHEMBL4513216, “Probing the Open Global Health Chemical Diversity Library for Multistage-Active Starting Points for Next-Generation Antimalarials” (ACS Infect Dis, 2020)
In all, about 69,000 compounds went through this assay and about 8,600 (12%) showed an effect of 50% or more. This is one part of a sample in which strong results are shown more often than they occur.

system: Plasmodium berghei; assay: Screen against P. berghei liver stage (PbLuc), transformed with Luciferase, at 10uM; assay type: functional, HepG2; conditions: tested at 10 uM

First: O=C(NCC(F)F)c1cc(-c2ccccc2)nc2ncnn12
Second: CNC(=O)c1cc(-c2ccccc2)nc2ncnn12
The INHIBITION of the first is higher: 60.2% for the first, 49% for the second.

First: COC(=O)CNC(=O)c1cc(-c2ccccc2)nc2ncnn12
Second: CCc1ncc2c(n1)CN(C(=O)CNC(=O)c1ccccc1)C2
The INHIBITION of the first is lower: 28.2% for the first, 30.3% for the second.

Going from `Cc1ccc(C(=O)N2CCC3(CC2)COC(COc2ccccn2)C3)o1` (centres undefined) to `CS(=O)(=O)N1CC2(CCN(Cc3ccccn3)C2)Cc2ccccc21` (centres undefined), the INHIBITION rises from -9.1% to 14.3%.

Compared with `O=C(c1ccncc1)N1CCCC1c1cccc(Br)c1` (centres undefined), `O=C(O)[C@@H]1CCCN1c1nccc(Nc2ccccc2)n1` is lower in INHIBITION: 15.1% for the first, 0.618% for the second.

Going from `O=C(Cn1c(=O)oc2ccccc21)N1Cc2cnn(CCO)c2C1` to `O=C(Cn1c(=O)oc2ccccc21)N1Cc2cncnc2C1`, the INHIBITION rises from 13.7% to 15.4%.

Compared with `CCc1ncc2c(n1)CN(C(=O)COC)C2`, `CCc1ncc2c(n1)CN(C(=O)CNC(=O)C(C)C)C2` is higher in INHIBITION: -7.35% for the first, 10.3% for the second.

Compared with `CC(=O)NCC(=O)N1Cc2cnc(CC(C)C)nc2C1`, `CCc1ncc2c(n1)CN(C(=O)CC(C)NC(C)=O)C2` (centres undefined) is lower in INHIBITION: 60.3% for the first, 51.2% for the second.

First: CC(C)Cc1ncc2c(n1)CN(C(=O)Cn1c(=O)oc3ccccc31)C2
Second: CC(=O)c1c(C)nn(CC(=O)N2Cc3cnc(CC(C)C)nc3C2)c1C
The INHIBITION of the first is higher: 54.5% for the first, 27.9% for the second.

Going from `CCc1ncc2c(n1)CN(C(=O)c1c(C)[nH]c(C(C)=O)c1C)C2` to `CCc1ncc2c(n1)CN(C(=O)c1c(C)[nH]c3c1C(=O)CCC3)C2`, the INHIBITION rises from 39.6% to 61%.

Compared with `CCOc1ccc(C(=O)N2Cc3cnc(CC)nc3C2)o1`, `O=C(Cc1ccc2c(c1)OCC2)Nc1nn[nH]n1` is higher in INHIBITION: -6.83% for the first, 23.1% for the second.

First: FC(F)(F)c1ccc(-c2cnc(C3CCCN3)cn2)cc1 (centres undefined)
Second: O=C1NCCCCC1NCc1csc(-c2ccccn2)n1 (centres undefined)
The INHIBITION of the first is higher: 34.675% for the first, 8.07% for the second.

Compared with `CCC(CC)C(=O)N1CCN(Cc2cc(-c3ccncc3)nn2C)CC1`, `Cc1cc(C(=O)N2CCN(Cc3ccsc3)CC2)c(C)n1C1CC1` is higher in INHIBITION: -8.12% for the first, -1.14% for the second.

Compared with `Cc1nn(C)c(N2CCOCC2)c1CNCc1ccccc1CO`, `Cc1noc(C)c1CN(C)Cn1c(=O)n(C)c2ccccc21` is higher in INHIBITION: -25.9% for the first, 28.2% for the second.

Compared with `NC(=O)C(NCc1nn(-c2ccccc2)c2c1CCC2)c1ccccc1` (centres undefined), `O=C(Cc1ccccc1)NCc1ncc(-c2ccccc2C(=O)O)cn1` is lower in INHIBITION: 8.15% for the first, 1.65% for the second.

Going from `Fc1ccccc1CN1CCC(c2noc(-c3ccccn3)n2)CC1` to `O=C([C@@H]1CCCN1c1nccc(Nc2ccccc2)n1)N1CCCCC1`, the INHIBITION rises from -23.4% to 78.7%.

First: CC(Cn1cccn1)NC(=O)NCc1ccoc1 (centres undefined)
Second: CCC(C)CNC(=O)[C@@H]1CCCN1c1nccc(Nc2ccccc2)n1 (some centres undefined)
The INHIBITION of the first is higher: 15.6% for the first, 13.5% for the second.

Compared with `CC(C)CC(=O)NCCCc1cc(N)n(-c2ccccc2)n1`, `COCC(=O)NCc1ccc(-c2ccccc2C(=O)O)cn1` is lower in INHIBITION: 16.6% for the first, -26.7% for the second.

Compared with `Cc1noc(C)c1CN(C)C(=O)Cn1c(=O)n(C)c2ccccc21`, `Cc1noc(C)c1CN(C)Cn1c(=O)oc2ccccc21` is higher in INHIBITION: 26.8% for the first, 50.4% for the second.

First: Cc1ccc(C(CNC(=O)c2c(C)noc2C(C)C)N(C)C)cc1 (centres undefined)
Second: Cc1ccc(CNC(=O)c2ccc(F)cc2)o1
The INHIBITION of the first is higher: 7.12% for the first, 0.868% for the second.

Going from `Cc1cc(C)n(CC(C)NCc2nncn2C2CCCCC2)n1` (centres undefined) to `CC(CN1CCOCC1)NCc1nncn1C1CCCCC1` (centres undefined), the INHIBITION rises from -47.9% to 28.3%.

First: CC(CN1CCCCCC1)NCc1nncn1C1CCCCC1 (centres undefined)
Second: O=C(c1ccc[nH]1)N1CCCn2c(CNC3CCC3)nnc2C1
The INHIBITION of the first is higher: 75.4% for the first, 45.7% for the second.

First: O=C(NCc1ccccc1)[C@H]1C[C@H]2CN(S(=O)(=O)C3CC3)C[C@@H]1O2
Second: Cc1n[nH]c(CN2CCN(Cc3ccccc3)[C@@H]3CS(=O)(=O)C[C@@H]32)n1
The INHIBITION of the first is higher: 31.8% for the first, 18.9% for the second.

Compared with `CC1CN(Cc2ccc(-n3cccn3)cc2)CCO1` (centres undefined), `Cn1ccnc1CN1CCN(Cc2ccccc2)[C@@H]2CS(=O)(=O)C[C@@H]21` is higher in INHIBITION: -15.5% for the first, 46.7% for the second.

First: Cc1noc(C)c1CN1C[C@@H]2CC(F)(F)C[C@@H]2C1
Second: Cc1noc(C)c1CN1C[C@H]2CNC[C@H]2C1
The INHIBITION of the first is higher: 87.2% for the first, -19.2% for the second.

Compared with `CNC(=O)[C@@H]1C[C@H]2CN(Cc3c(C)noc3C)C[C@H]2N1C(C)C`, `CNC(=O)[C@H]1C[C@@H]2CN(Cc3c(C)noc3C)C[C@@H]2N1C(C)=O` is lower in INHIBITION: 83.8% for the first, 22.2% for the second.

Going from `Cc1noc(C)c1CN1C[C@@H]2C[C@@H](C)O[C@@H]2C1` to `Cc1noc(C)c1CN1C[C@@H]2C[C@H](C(=O)NCC3CC3)N(C)[C@@H]2C1`, the INHIBITION rises from -10.2% to 26%.

Compared with `CC(=O)N1CCC(c2cnc(NC3CCOCC3)cn2)CC1`, `Cc1n[nH]c(CN2CCN(C(=O)C3CCC3)[C@@H]3CS(=O)(=O)C[C@@H]32)n1` is higher in INHIBITION: -20.6% for the first, -2.79% for the second.

Going from `Cc1ncsc1CNC(=O)N(CCCO)C1CCc2ccccc21` (centres undefined) to `O=C(Cc1ccccc1)NCc1ccc(-c2ccccc2C(=O)O)cn1`, the INHIBITION rises from -7.35% to 50.3%.

First: Cc1ccc(S(=O)(=O)N2CCc3ccc(F)cc32)cc1C(=O)O
Second: Cc1cc(S(=O)(=O)N2CCc3ccc(F)cc32)cc(C(=O)O)c1C
The INHIBITION of the first is lower: -3.2% for the first, 61.3% for the second.

Going from `COc1cc(S(=O)(=O)N2CCc3ccc(F)cc32)cc(C(=O)O)c1OC` to `O=C(c1ccc[nH]1)N1CCc2c(cccc2S(=O)(=O)N2CCOCC2)C1`, the INHIBITION falls from 42.9% to 22.2%.

Going from `CC(C)CNC(=O)CNc1c(NCc2ccco2)c(=O)c1=O` to `Cc1cccc(NC(=O)Nc2c[nH]c(=O)[nH]c2=O)c1C`, the INHIBITION falls from 31.3% to -13.6%.

Going from `CCN1CCc2[nH]cnc2C12CCN(Cc1ccc3nsnc3c1)CC2` to `Cc1n[nH]c(CN2CCN(CC3CC3)[C@@H]3CS(=O)(=O)C[C@@H]32)n1`, the INHIBITION rises from 23.6% to 55.9%.

First: CC(C)CN(c1cn[nH]c1)S(=O)(=O)c1cccc(C#N)c1
Second: Cc1ncc(S(=O)(=O)N(CC(C)C)c2cccc(O)c2)s1
The INHIBITION of the first is lower: 10.8% for the first, 61% for the second.

Compared with `CC(=O)Nc1ncc(S(=O)(=O)Nc2cccc(O)c2)s1`, `CC(C)=CCN1CCN(Cc2nccn2C)[C@H]2CS(=O)(=O)C[C@H]21` is higher in INHIBITION: 13.5% for the first, 23.9% for the second.

`Cn1ccnc1CN1CCN(CC2CC2)[C@@H]2CS(=O)(=O)C[C@@H]21` showed an INHIBITION of 56.7%.
